Results filed as inconclusive are left out. Activity calls are given as the source filed them. The call rests on the fitted dose curve; in most records, active means well fitted curve in the direction sought with a large enough effect; inconclusive means small, poorly fitted or top-dose-only effect, or another doubt; inactive means no such curve, though single readings can be large; an effect the other way counts as inactive or inconclusive.

Test [1] is described as follows: qHTS of pediatric cancer cell lines to identify multiple opportunities for drug repurposing: Primary screen for SK-N-SH cells (AID 1347098). Further: nearly all actives have a fitted effect of over 65% in size. Summed up:
(§1)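 Cells (500-1,000/well) rested 5 h, then received compounds for 48 h; metabolically active cells were measured by CellTiter-Glo luminescence. Final concentrations spanned up to 46 µM (MIPE, 11-point) or 0.59 nM-46 µM (NPC, 8-point) in primary screens, 11-point in follow-ups.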
In general terms: Quantitative high-throughput screening tests each substance at several concentrations.

Test [2] can be described thus: qHTS of pediatric cancer cell lines to identify multiple opportunities for drug repurposing: Primary screen for NB1643 cells (AID 1347099). Further: nearly all actives have a fitted effect of over 50% in size. Summed up:
(§2)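 Following a 5-hour attachment period, cells at 500-1,000/well received compounds and were cultured for 48 hours. CellTiter-Glo was added and luminescence read to estimate viable, metabolically active cells.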

A short description of test [3]: qHTS of pediatric cancer cell lines to identify multiple opportunities for drug repurposing: Primary screen for LAN-5 cells (AID 1347100). Summed up:
(§3)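 Cells (500-1,000/well) in growth media were settled 5 h at 37 degrees C, then given compounds for 48 h. Viability was read as CellTiter-Glo luminescence. Primary runs used MIPE at 11 points (0.78 nM-46 µM) and NPC at 8 points (0.59 nM-46 µM); follow-ups used 11 points.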

Test [4] in a line: qHTS of pediatric cancer cell lines to identify multiple opportunities for drug repurposing: Primary screen for BT-12 cells (AID 1347101). Further: nearly all actives have a fitted effect of over 25% in size. Summed up:
as §1

Test [5] in a line: qHTS of pediatric cancer cell lines to identify multiple opportunities for drug repurposing: Primary screen for Rh18 cells (AID 1347102). Further: nearly all actives have a fitted effect of over 65% in size. In a few lines:
as §3

The nature of test [6]: qHTS of pediatric cancer cell lines to identify multiple opportunities for drug repurposing: Primary screen for RD cells (AID 1347104). Further: nearly all actives have a fitted effect of over 55% in size. Summed up:
as §2

A short description of test [7]: qHTS of pediatric cancer cell lines to identify multiple opportunities for drug repurposing: Primary screen for MG 63 (6-TG R) cells (AID 1347105). Further: nearly all actives have a fitted effect of over 50% in size. Summed up:
as §2

Test [8] in a line: qHTS of pediatric cancer cell lines to identify multiple opportunities for drug repurposing: Primary screen for Rh30 cells (AID 1347107). Further: nearly all actives have a fitted effect of over 75% in size. Summed up:
as §3

Test [9] in a line: qHTS of pediatric cancer cell lines to identify multiple opportunities for drug repurposing: Primary screen for OHS-50 cells (AID 1347103). Further: nearly all actives have a fitted effect of over 40% in size. Summed up:
as §1

Test [10] can be described thus: qHTS of pediatric cancer cell lines to identify multiple opportunities for drug repurposing: Primary screen for control Hh wild type fibroblast cells (AID 1347106). Further: nearly all actives have a fitted effect of over 55% in size. Summed up: as §3
Potency means the concentration at half of the fitted maximal effect.

`O=C1NCC2(CCN(CCc3ccccc3)CC2)O1`: the Potency entry in test [1], in test [2], in test [3], in test [4], in [5] and in test [6] was “inactive” each time. For the same molecule, the Potency result in test [7] and in [8] was “inactive” in each case.
In the case of `COc1ccc(-c2nc(N3CCOCC3)c3sc(CN(C)c4ncc(C(=O)NO)cn4)cc3n2)cn1`, the Potency in test [1] is 34.1 nM (active); in test [2], 1 nM (active); in [3], 1 nM (active); in test [4], 8.6 nM (active); in [5], 1 nM (active); in test [9] it was 1.1 nM (active). For the same molecule, the values for the Potency in test [6], in test [7] and in test [8] were 16.6 nM (active), 29.6 nM (active) and 209 nM (active), respectively. Besides, in test [10], the Potency result was “inactive”.
Take `NC1CCC(Nc2nc(Nc3ccc(C(=O)N4CCCCC4)cc3)c3ncn(-c4cccc(F)c4)c3n2)CC1` (configuration not stated): the Potency entry in test [1], in [2], in test [3], in [4], in test [5] and in test [9] was “inactive” in each case. Besides, the Potency entry in [6], in test [7], in test [10] and in test [8] was “inactive” each time.
Take `CN(C)CCC(c1ccccc1)c1ccccn1` (configuration not stated): the Potency result in test [1], in test [2], in test [3], in [4], in test [5] and in test [9] was “inactive” throughout. Besides, the Potency result in test [6], in test [7], in [10] and in [8] was “inactive” throughout.
`CC(C)(C)OC(=O)N[C@H]1CCCCCC=C[C@@H]2C[C@@]2(C(=O)NS(=O)(=O)C2CC2)NC(=O)[C@@H]2C[C@@H](OC(=O)N3Cc4cccc(F)c4C3)CN2C1=O`: the Potency entry in test [1], in test [2], in test [3], in test [4], in test [5] and in test [9] was “inactive” throughout. Moreover, the Potency result in test [6], in [7], in test [10] and in test [8] was “inactive” throughout.
Consider `COc1ccc(-c2coc3cc(O)ccc3c2=O)cc1`, for which the Potency result in test [1], in test [2], in [3], in [4], in test [5] and in [9] was “inactive” throughout. Moreover, the Potency result in test [6], in test [7] and in [8] was “inactive” throughout.
`O=C(O)Cc1cccc2ccccc12`: the Potency result in [1], in test [2], in test [3], in test [4], in test [5] and in [9] was “inactive” each time. For the same molecule, the Potency result in test [6], in test [7], in test [10] and in [8] was “inactive” in each case.
As to `CCc1ccc(C=C2SC(=S)NC2=O)cc1`, the Potency entry in test [1], in test [3], in [4], in [5], in test [6] and in test [7] was “inactive” in each case. The Potency result in test [10] and in test [8] was “inactive” throughout. The Potency in [2] was 23500 nM (active).
Turning to `Cn1c(N2CCCCS2(=O)=O)nc(C(=O)NCc2ccc(F)cc2)c(O)c1=O`, the Potency entry in test [1], in test [2], in test [3], in [4], in test [5] and in [6] was “inactive” in each case. For the same molecule, the Potency entry in [7], in test [10] and in test [8] was “inactive” in each case.
As to `COc1ccccc1N1CCN(CCCNc2cc(=O)n(C)c(=O)n2C)CC1`, the Potency entry in [1], in [2], in [3], in [4], in test [5] and in test [6] was “inactive” each time. Also, the Potency result in [7], in [10] and in test [8] was “inactive” each time.
For `COc1cc(O)c2c(c1)C(=O)c1cc(C)cc(O)c1C2=O`, the Potency entry in test [1], in [2], in test [3], in test [4], in test [5] and in [6] was “inactive” in each case. The Potency result in [7] and in test [10] was “inactive” throughout.
With `CCN1CCC[C@H]1CNC(=O)c1cc(S(N)(=O)=O)ccc1OC`, the Potency entry in test [1], in test [2], in [3], in test [4], in [5] and in [9] was “inactive” in each case. Moreover, the Potency result in test [6], in [7], in [10] and in [8] was “inactive” each time.
Consider `CCn1cc(C(=O)O)c(=O)c2ccc(C)nc21`, for which the Potency entry in [1], in [2], in test [3], in test [4], in [5] and in test [9] was “inactive” throughout. For the same molecule, the Potency result in test [6], in [7], in test [10] and in test [8] was “inactive” each time.
Turning to `CNC(=O)c1ccc2cc(C3(O)CCn4cncc43)ccc2c1` (configuration not stated), the Potency result in [1], in test [2], in test [3], in test [4], in test [5] and in test [6] was “inactive” each time. Besides, the Potency entry in [7], in test [10] and in test [8] was “inactive” each time.
As to `C[C@H]1[C@H](NC(=O)C(=NOC(C)(C)C(=O)O)c2csc(N)n2)C(=O)N1S(=O)(=O)O`, the Potency entry in [1], in test [2], in [3], in test [4], in test [5] and in test [9] was “inactive” in each case. The Potency result in test [6], in [7] and in test [8] was “inactive” throughout.
As for `CN1C[C@H]2c3ccccc3Oc3ccc(Cl)cc3[C@@H]2C1`, the Potency result in [1], in test [2], in test [3], in [4], in test [5] and in [6] was “inactive” throughout. In addition, the Potency entry in test [7], in test [10] and in test [8] was “inactive” each time.
In the case of `Cc1nc(N)sc1-c1ccnc(Nc2ccc(N3CCOCC3)cc2)n1`, the Potency in test [1] is 6810 nM (active); in test [2], 9350 nM (active); in [3], 332 nM (active); in test [4] it was 24300 nM (active); in test [5], 16600 nM (active); in test [9] it was 3850 nM (active). In addition, the results for the Potency in test [6], in [7] and in [10] were 20900 nM (active), 5900 nM (active) and 16600 nM (active), respectively.
`CO[C@H]1C=CC=C(C)C(=O)NC2=CC(=O)C(NCCN(C)C)=C(C[C@@H](C)C[C@H](OC)[C@@H](O)[C@@H](C)C=C(C)[C@@H]1OC(N)=O)C2=O`: the Potency in [1] was 271 nM (active); in [2], 166 nM (active); in test [3] it was 132 nM (active); in test [4] it was 4850 nM (active); in test [5], 132 nM (active); in test [9] it was 385 nM (active). The Potency is 52.6 nM (active) in test [6], 18700 nM (active) in test [7] and 5900 nM (active) in [8].

For the origin of these results see PubChem BioAssay (NCATS).
